According to PubChem BioAssay AID488969 (Vanderbilt High Throughput Screening Facility, 2010):
Over roughly 110,000 compounds, “z-score” has its median near -0.1; the highest 2% begin near 2. Shown is part of a subset that was picked to be rich in the highest values. Activity calls are given as the source filed them.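 Rule for the calls: active = z-score in the third read window above 3 or below -3; inactive = the rest.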

Biological target: Metabotropic glutamate receptor 8 (Rattus norvegicus) (UniProt P70579)
Sequence (P70579 whole entry, looked up): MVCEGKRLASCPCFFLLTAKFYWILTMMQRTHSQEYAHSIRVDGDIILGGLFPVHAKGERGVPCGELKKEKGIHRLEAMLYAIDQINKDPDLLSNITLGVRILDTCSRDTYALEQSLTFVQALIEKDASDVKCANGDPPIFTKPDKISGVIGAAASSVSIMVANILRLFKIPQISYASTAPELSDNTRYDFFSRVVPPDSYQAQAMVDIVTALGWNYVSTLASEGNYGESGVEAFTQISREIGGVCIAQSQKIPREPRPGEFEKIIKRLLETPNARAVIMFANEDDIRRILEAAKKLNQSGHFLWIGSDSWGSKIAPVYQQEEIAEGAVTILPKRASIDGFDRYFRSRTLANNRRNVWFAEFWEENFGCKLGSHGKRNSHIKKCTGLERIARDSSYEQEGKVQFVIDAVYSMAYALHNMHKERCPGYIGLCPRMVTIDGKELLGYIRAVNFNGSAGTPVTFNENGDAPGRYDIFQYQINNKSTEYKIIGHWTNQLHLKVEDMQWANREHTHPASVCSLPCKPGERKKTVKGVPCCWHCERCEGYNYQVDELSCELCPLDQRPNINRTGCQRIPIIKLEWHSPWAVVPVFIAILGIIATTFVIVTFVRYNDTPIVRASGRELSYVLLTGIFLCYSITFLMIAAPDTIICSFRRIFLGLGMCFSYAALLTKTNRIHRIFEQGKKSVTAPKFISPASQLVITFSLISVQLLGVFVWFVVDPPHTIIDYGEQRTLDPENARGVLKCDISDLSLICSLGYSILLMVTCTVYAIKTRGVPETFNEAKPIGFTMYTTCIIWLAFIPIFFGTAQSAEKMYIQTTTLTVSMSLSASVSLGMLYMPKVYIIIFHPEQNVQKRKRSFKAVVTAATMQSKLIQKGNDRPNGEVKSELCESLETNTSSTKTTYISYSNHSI
Test: mGluR8 Gi/Go-coupled signaling modulation – cell-based, rat, thallium flux, HTS, primary screen (AID 488969)
Conditions: HEK293 rat mGluR8, GIRK (G protein-gated inwardly rectifying potassium channel) thallium flux, FluoZin2; at 10 µM; stronger effect = higher value; submaximal glutamate (EC20) added with thallium

SMILES | z-score
Cc1c(C(=O)Nc2ccc(-c3nnc4n3CCCCC4)cc2)oc2ccc(Br)cc12 | -0.49
Cc1[nH]n(-c2ccccc2)c(=O)c1N=Nc1nccs1 | 14.8 (active)
COc1ccc(NC(=O)CSc2nc(N)c3cc4c(nc3n2)CCCC4)cc1 | -0.916
Cc1cc(C(=O)OCC(=O)Nc2ccc(F)c(F)c2)c(C)o1 | 0.0113
Cc1ccn2c(NC3CCCCC3)c(C(C)C)nc2c1 | 2.52
COc1cc(S(=O)(=O)N(Cc2ccc(C)cc2)Cc2ccco2)ccc1-n1cnnn1 | 0.205
CCOC(=O)C1CCC2(CC1)C(C#N)=C(N)Oc1n[nH]c(C)c12 (configuration not stated) | 0.0849
CCSc1nnc(NC(=O)C2CCN(S(=O)(=O)c3ccccc3C(F)(F)F)CC2)s1 | -0.565
CCN1CCN(CCCOc2ccc(-c3ccccc3)cc2)CC1 | 4.56 (active)
CCc1ccccc1N(CC(=O)N/N=C/c1ccc(OC(=O)OC)c(OC)c1)S(C)(=O)=O | -0.214
O=C(CSc1nc(C2CC2)nc2ccccc12)NCc1ccc2c(c1)OCO2 | -0.21
CC(C)NS(=O)(=O)c1ccc(NC(=O)C2CC3C=CC2C3)cc1 (configuration not stated) | -0.0807
CC(C)C1Cc2c(sc(NC(=S)NC(=O)c3ccccc3)c2C#N)CO1 (configuration not stated) | -0.13
NC(=O)C1CCN(c2ccc(C(F)(F)F)cc2[N+](=O)[O-])CC1 | 0.0305
O=C(Nc1cccnc1)C(Cc1ccccc1)n1cccc1 (configuration not stated) | 0.0231
COCCCn1ccc(O)c(Cc2ccc(F)cc2)c1=O | -0.0433

SMILES | z-score
O=C(NNc1c2ccccc2nc2ccccc12)c1ccc(O)cc1O | 0.0188
CCOc1ccc(-c2[nH]ncc2-c2csc(C)n2)c(O)c1 | -0.285
CCOc1ccc(S(=O)(=O)N(CC(=O)Nc2cc(C)on2)Cc2ccccc2Cl)cc1 | -1.72
COc1cccc(NC(=O)C(Sc2nc3ccccc3c(=O)n2CC(C)C)c2ccccc2)c1 (configuration not stated) | 2.63
COc1ccc(NC(=O)Nc2ccc(Br)cn2)cc1OC | -0.221
NC(=S)N/N=C/c1ccc(-c2cc(Cl)ccc2Cl)o1 | 2.21
CCCCn1nc2cc(C(=O)NCCc3ccc(C)cc3)ccc2c1OCC | -0.356
CCOc1ccccc1C(=O)NC(CO)C(=O)O (configuration not stated) | -0.109
O=C(COc1ccccc1)N1CCc2ccccc21 | -0.0743
COC(=O)c1c(NC(=O)COC(=O)[C@@H](NS(=O)(=O)c2ccc(C)cc2)C(C)C)sc2c1CCC2 | 2.02
CC(C)(C)NCCCCOc1ccc(F)cc1 | 2.98
CCOC(=O)N1CCC(N2C(=O)c3ccccc3C2Nc2c(C)cccc2C)CC1 (configuration not stated) | -0.177
O=C(NC(=S)Nc1ccc2c(c1)OCO2)c1ccc(Cl)cc1 | 0.837
S=C(Nc1cccc(Cl)c1)Nc1ccccc1Oc1ccccc1 | 15.4 (active)
CC1(C)CC(CC(=O)Nc2ccccc2[N+](=O)[O-])C(=O)O1 (configuration not stated) | -0.0252
Cc1ccc(-n2nc(-c3cccnc3)cc2C(=O)N2CCOCC2)c(C)c1 | 0.372
